“And” between values parts separate entries of the source, which are not always exact repeats. Equal values may be shown once. Records with an inconclusive call do not appear. Entries that show only a call come without a potency. Some structures have more than one record in an assay (separate samples or runs), and their calls can disagree. The source made the active and inactive calls. Unless noted, the call rests on the fitted dose curve; in most records, active means well fitted curve in the direction sought with a large enough effect in the repeat runs; inconclusive means weak or mixed curves; inactive means no such curve, though single readings can be large; an effect the other way counts as inactive or inconclusive.
Legend:
[1] = molecular target: Acetylcholinesterase (Homo sapiens) (UniProt P22303); assay: Acetylcholinesterase (AChE) small molecule antagonists: colormetric cell-based qHTS assay (AID 1347395; calls by dose curve; further: nearly all actives have a fitted effect of over 30% in size; further: potency means the concentration at half of the fitted maximal effect); settings: SH-SY5Y cells AChE activity, colorimetric (Ellman); series mostly up to 115 µM
Method in brief: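 SH-SY5Y cells, plated overnight at 37 C, were exposed to compounds for 30 min at 37 C and 5% CO2. Acetylthiocholine plus DTNB was then added, and thiocholine from endogenous AChE was quantified colorimetrically after 90 min at 37 C.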

[2] = molecular target: Acetylcholinesterase (Homo sapiens) (UniProt P22303); assay: Acetylcholinesterase (AChE) small molecule antagonists: enzyme-based qHTS assay (AID 1347397; calls by dose curve; further: nearly all actives have a fitted effect of over 55% in size; further: potency means the concentration at half of the fitted maximal effect); settings: Potency: AChE enzyme activity inhibition; series mostly up to 115 µM
Method in brief: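 Human recombinant acetylcholinesterase; substrate acetylthiocholine; thiocholine quantified with DTNB (colorimetric). Compound preincubation 30 min RT; reaction 10 min RT.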

[3] = molecular target: Acetylcholinesterase (Homo sapiens) (UniProt P22303); assay: Acetylcholinesterase (AChE) small molecule antagonists: fluorescence cell-based qHTS assay (AID 1347398; calls by dose curve; further: nearly all actives have a fitted effect of over 50% in size; further: potency means the concentration at half of the fitted maximal effect); settings: SH-SY5Y cells; Potency: AChE activity; series mostly up to 115 µM
Method in brief: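 Thiocholine generated from acetylthiocholine by SH-SY5Y cell AChE is detected with Thiolite Green (Ex/Em 490/520 nm) after 40 min at room temperature, following 30 min compound pretreatment at 37 C.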

[4] = molecular target: Acetylcholinesterase (Homo sapiens) (UniProt P22303); assay: Acetylcholinesterase (AChE) small molecule antagonists: enzyme-based qHTS assay with human liver microsomes (AID 1347399; calls by dose curve; further: nearly all actives have a fitted effect of over 60% in size; further: potency means the concentration at half of the fitted maximal effect); settings: Potency: qHTS inhibition; series mostly up to 115 µM
Method in brief: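 Recombinant human AChE (50 mU/mL in the enzyme mix) and human liver microsomes (0.25 mg/mL final) were preincubated with compound and NADPH (0.25 mg/mL final) for 30 min at 37 C. Acetylthiocholine/DTNB was then added; thiocholine was read colorimetrically after 10 min at room temperature.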

[5] = molecular target: Cytochrome P450 2D6 (Homo sapiens) (UniProt P10635); assay: Cytochrome P450 Family 2 Subfamily D Member 6 (CYP2D6) small molecule antagonists: luciferase reporter qHTS assay (AID 1671196); settings: P450-Glo CYP2D6 enzyme assay, luciferin luminescence, 1 h; series mostly up to 115 µM; further: nearly all actives have a fitted effect of over 50% in size; further: potency means the concentration at half of the fitted maximal effect
Method in brief: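 Luminescence (RLU), read 20 min after detection reagent, indicated CYP2D6 conversion of proluciferin to luciferin during a 1 h NADPH-dependent reaction at room temperature.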

[6] = molecular target: Cytochrome P450 2C19 (Homo sapiens) (UniProt P33261); assay: Cytochrome P450 Family 2 Subfamily C Member 19 (CYP2C19) small molecule antagonists: luciferase reporter qHTS assay (AID 1671197); settings: P450-Glo CYP2C19 enzyme, luciferin luminescence, 1 h; series mostly up to 115 µM; further: nearly all actives have a fitted effect of over 65% in size; further: potency means the concentration at half of the fitted maximal effect
Method in brief: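 P450-Glo CYP2C19 system: enzyme-substrate mix with compound 10 min at room temperature, then NADPH regeneration solution, 1 h at 37C. Proluciferin-to-luciferin conversion detected by luminescence after 20 min with detection reagent; ketoconazole as positive control.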

[7] = molecular target: Cytochrome P450 2C9 (Homo sapiens) (UniProt P11712); assay: Cytochrome P450 Family 2 Subfamily C Member 9 (CYP2C9) small molecule antagonists: luciferase reporter qHTS assay (AID 1671198); settings: P450-Glo CYP2C9 enzyme assay, luciferin luminescence; series mostly up to 115 µM; further: nearly all actives have a fitted effect of over 50% in size; further: potency means the concentration at half of the fitted maximal effect
Method in brief: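 CYP2C9 activity was measured with a P450-Glo proluciferin substrate. Enzyme–substrate mix was held with compound for 10 min at room temperature, then NADPH regeneration solution was added for 1 h at 37C. Luciferin product was read as luminescence.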

[8] = molecular target: Cytochrome P450 1A2 (Homo sapiens) (UniProt P05177); assay: Cytochrome P450 Family 1 Subfamily A Member 2 (CYP1A2) small molecule antagonists: luciferase reporter qHTS assay (AID 1671199); settings: P450-Glo CYP1A2 enzyme, luciferin luminescence, 1 h; series mostly up to 115 µM; further: nearly all actives have a fitted effect of over 50% in size; further: potency means the concentration at half of the fitted maximal effect
Method in brief: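 CYP1A2 turnover of a luminogenic substrate was quantified after 1 h with NADPH regeneration at room temperature. Furafylline served as positive control.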

[9] = molecular target: Voltage-gated inwardly rectifying potassium channel KCNH2 (Homo sapiens) (UniProt Q12809); assay: Human Ether-a-go-go-Related Gene (hERG) channel small molecule antagonists: fluorescence cell-based qHTS assay (AID 1671200); settings: hERG-U2OS cells, FluxOR thallium flux fluorescence; series mostly up to 76.8 µM
Method in brief: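 U2OS cells expressing the channel were plated at 1000 cells/well, incubated overnight at 37 C, then loaded with FluxOR II thallium-sensitive dye for 1 h at room temperature in the dark, with a further 10 min at room temperature before stimulation.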

[10] = molecular target: Cytochrome P450 3A4 (Homo sapiens) (UniProt P08684); assay: Cytochrome P450 Family 3 Subfamily A Member 4 (CYP3A4) small molecule antagonists: luciferase reporter qHTS assay (AID 1671201); settings: P450-Glo CYP3A4 enzyme, luciferin luminescence, 1 h; series mostly up to 115 µM; further: nearly all actives have a fitted effect of over 50% in size; further: potency means the concentration at half of the fitted maximal effect
Method in brief: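 P450-Glo CYP3A4 system with proluciferin substrate; compounds preincubated 10 min RT with enzyme-substrate mix, then NADPH regeneration added for 1 h RT. Detection reagent 20 min, luminescence read as relative luminescence units.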

Chain of Cytochrome P450 3A4 (Homo sapiens) (P08684 whole entry, looked up): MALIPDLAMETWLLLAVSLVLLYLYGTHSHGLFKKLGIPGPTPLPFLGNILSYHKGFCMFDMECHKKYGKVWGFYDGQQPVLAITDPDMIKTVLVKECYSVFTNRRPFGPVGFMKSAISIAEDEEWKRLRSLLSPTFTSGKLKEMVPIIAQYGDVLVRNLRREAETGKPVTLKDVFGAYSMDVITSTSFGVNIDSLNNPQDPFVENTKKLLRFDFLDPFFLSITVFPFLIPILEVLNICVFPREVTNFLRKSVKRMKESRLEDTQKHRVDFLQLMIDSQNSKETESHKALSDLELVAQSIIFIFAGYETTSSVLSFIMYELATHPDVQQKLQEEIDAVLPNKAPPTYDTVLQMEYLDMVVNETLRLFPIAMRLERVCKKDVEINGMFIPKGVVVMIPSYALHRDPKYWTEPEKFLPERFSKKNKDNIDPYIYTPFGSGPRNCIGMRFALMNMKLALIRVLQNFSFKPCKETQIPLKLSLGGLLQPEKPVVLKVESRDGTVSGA
Chain of Cytochrome P450 2C19 (Homo sapiens) (P33261 whole entry, looked up): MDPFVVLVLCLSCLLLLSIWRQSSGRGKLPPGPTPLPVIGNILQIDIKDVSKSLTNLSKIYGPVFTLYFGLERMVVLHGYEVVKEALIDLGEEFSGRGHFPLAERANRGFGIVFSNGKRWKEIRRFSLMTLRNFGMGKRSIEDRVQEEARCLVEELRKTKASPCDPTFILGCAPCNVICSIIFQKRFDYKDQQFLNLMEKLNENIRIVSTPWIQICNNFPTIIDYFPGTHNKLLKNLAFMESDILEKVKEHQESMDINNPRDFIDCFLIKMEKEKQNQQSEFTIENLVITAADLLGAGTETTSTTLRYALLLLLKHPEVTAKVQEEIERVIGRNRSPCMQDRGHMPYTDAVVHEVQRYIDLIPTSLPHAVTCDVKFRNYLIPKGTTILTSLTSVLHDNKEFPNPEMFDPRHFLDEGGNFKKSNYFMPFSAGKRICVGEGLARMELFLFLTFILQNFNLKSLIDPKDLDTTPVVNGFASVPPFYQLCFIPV
Chain of Cytochrome P450 2C9 (Homo sapiens) (P11712 whole entry, looked up): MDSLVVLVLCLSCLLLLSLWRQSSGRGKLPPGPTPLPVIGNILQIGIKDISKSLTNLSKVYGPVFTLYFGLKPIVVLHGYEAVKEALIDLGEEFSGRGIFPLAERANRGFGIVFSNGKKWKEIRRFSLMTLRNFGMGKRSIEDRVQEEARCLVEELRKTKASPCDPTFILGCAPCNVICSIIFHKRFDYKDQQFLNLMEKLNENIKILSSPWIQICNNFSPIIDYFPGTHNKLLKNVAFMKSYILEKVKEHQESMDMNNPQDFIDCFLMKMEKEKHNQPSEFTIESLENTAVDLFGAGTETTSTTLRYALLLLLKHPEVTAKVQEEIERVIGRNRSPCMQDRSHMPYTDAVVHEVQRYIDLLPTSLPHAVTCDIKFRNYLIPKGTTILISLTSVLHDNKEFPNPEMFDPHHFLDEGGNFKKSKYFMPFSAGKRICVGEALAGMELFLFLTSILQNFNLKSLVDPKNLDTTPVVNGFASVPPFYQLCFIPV
Chain of Cytochrome P450 2D6 (Homo sapiens) (P10635 whole entry, looked up): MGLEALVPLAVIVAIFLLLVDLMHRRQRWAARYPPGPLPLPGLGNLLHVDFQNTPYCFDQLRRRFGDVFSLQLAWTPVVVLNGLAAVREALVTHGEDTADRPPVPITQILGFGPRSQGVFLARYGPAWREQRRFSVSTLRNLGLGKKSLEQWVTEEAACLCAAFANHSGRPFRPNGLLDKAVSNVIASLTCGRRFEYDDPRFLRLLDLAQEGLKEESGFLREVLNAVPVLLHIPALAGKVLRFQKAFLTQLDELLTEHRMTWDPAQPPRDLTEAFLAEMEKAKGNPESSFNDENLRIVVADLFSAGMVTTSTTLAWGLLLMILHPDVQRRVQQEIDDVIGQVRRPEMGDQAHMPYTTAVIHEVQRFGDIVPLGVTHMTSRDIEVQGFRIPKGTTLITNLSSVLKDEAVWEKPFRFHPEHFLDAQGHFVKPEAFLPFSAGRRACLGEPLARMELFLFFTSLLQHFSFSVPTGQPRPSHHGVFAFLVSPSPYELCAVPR
Chain of Acetylcholinesterase (Homo sapiens) (P22303 whole entry, looked up): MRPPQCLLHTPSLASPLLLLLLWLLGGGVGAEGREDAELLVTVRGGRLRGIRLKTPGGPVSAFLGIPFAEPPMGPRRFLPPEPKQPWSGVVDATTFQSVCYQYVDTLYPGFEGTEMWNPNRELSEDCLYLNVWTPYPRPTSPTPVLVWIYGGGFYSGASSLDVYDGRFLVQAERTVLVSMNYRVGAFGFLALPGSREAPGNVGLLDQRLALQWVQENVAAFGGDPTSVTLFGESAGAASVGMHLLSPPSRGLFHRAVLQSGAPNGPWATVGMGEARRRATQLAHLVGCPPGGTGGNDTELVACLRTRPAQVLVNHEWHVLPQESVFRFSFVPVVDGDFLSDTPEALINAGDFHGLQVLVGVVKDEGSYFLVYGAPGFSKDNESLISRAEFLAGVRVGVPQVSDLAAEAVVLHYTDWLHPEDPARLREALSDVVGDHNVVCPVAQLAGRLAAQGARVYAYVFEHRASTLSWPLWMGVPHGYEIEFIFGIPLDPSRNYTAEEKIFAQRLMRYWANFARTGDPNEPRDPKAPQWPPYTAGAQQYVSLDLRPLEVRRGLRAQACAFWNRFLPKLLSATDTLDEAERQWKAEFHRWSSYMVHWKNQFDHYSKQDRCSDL
Chain of Cytochrome P450 1A2 (Homo sapiens) (P05177 whole entry, looked up): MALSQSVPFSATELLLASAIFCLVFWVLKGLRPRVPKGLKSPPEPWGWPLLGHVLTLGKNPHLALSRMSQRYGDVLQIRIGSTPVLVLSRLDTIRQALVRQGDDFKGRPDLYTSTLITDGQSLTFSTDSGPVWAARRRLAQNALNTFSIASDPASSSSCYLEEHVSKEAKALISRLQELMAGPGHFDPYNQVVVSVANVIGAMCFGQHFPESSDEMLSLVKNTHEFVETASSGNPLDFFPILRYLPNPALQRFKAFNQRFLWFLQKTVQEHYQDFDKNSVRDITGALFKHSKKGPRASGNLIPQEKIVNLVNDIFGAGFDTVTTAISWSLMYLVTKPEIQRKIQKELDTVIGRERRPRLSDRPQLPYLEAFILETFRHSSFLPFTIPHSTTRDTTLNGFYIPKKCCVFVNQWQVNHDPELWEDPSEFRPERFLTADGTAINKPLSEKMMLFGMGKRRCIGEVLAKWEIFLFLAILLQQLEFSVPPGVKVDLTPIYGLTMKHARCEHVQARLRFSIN
Chain of Voltage-gated inwardly rectifying potassium channel KCNH2 (Homo sapiens) (Q12809 whole entry, looked up): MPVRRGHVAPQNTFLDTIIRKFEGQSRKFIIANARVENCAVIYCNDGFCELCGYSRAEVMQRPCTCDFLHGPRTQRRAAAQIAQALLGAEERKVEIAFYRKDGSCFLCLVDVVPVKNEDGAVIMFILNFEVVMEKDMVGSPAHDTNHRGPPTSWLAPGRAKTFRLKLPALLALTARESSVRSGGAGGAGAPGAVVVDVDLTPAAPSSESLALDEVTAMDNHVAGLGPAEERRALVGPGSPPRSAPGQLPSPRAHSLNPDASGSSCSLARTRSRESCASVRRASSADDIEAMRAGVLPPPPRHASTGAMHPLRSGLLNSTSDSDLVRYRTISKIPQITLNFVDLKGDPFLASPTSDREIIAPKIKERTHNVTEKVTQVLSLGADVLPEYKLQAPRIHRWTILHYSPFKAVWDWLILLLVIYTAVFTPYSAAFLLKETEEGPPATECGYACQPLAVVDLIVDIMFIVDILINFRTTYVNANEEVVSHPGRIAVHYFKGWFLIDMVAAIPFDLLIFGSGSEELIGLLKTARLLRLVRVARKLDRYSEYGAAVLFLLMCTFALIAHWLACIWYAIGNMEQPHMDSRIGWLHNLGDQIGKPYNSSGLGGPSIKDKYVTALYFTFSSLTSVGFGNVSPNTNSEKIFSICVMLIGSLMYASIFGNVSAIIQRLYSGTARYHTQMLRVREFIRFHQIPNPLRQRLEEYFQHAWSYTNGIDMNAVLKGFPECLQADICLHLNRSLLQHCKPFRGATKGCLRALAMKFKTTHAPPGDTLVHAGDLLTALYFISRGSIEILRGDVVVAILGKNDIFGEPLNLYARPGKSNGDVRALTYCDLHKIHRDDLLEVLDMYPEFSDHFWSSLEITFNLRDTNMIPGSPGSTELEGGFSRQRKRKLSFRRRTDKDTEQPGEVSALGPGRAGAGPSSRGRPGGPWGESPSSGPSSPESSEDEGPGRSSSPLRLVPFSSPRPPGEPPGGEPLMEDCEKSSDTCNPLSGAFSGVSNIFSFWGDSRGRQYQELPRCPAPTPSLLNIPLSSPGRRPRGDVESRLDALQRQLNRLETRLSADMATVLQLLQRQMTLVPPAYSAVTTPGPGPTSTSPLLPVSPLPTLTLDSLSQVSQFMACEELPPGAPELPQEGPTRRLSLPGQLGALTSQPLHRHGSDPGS

SMILES | Potency [1] | Potency [2] | Potency [3] | Potency [4] | Potency [5] | Potency [6] | Potency [7] | Potency [8] | Potency [9] | Potency [10]
C=CC(=O)OCCO | inactive | inactive | inactive | inactive | inactive | inactive | inactive |  |  | 
CC(C)(C)c1ccccc1O | inactive | inactive | inactive | inactive | inactive | inactive | inactive |  |  | 
CC(C)C(=O)OCC(C)(C)C(OC(=O)C(C)C)C(C)C (stereo not drawn) | inactive | inactive |  | inactive | 32 µM (active) and inactive | inactive |  | inactive | inactive | 
CCC(CC)Nc1c([N+](=O)[O-])cc(C)c(C)c1[N+](=O)[O-] | inactive | inactive |  | inactive | inactive | 36.1 µM (active) and 10 µM (active) |  | 28.6 µM (active) and 17.8 µM (active) | inactive | 
O=c1oc2ccccc2c(O)c1C(CC(O)c1ccc(-c2ccc(Br)cc2)cc1)c1ccccc1 (stereo not drawn) | inactive | inactive | inactive | inactive | inactive |  |  | inactive | inactive | 
Oc1c(Cl)c(Cl)c(Cl)c(Cl)c1Cl | inactive | inactive |  | inactive | inactive and 796 nM (active) | 34.9 µM (active) and 15.9 µM (active) and inactive |  | 62 µM (active) and 35.5 µM (active) and 79.6 µM (active) | inactive | inactive
NCc1cccnc1 | inactive | inactive | inactive | inactive | inactive | 28.3 µM (active) and inactive | inactive | inactive |  | inactive
NC(=S)Nc1ccccc1 | inactive | inactive | inactive | inactive | 9.09 µM (active) and 35.6 µM (active) | 4.06 µM (active) and inactive | 25.6 µM (active) and inactive | 25.6 µM (active) and inactive |  | 5.73 µM (active) and inactive
O=P(O)(O)CCCl | 40.7 µM (active) and 39.8 µM (active) | inactive | inactive | inactive | inactive | inactive | inactive | inactive |  | 
Cc1c(COC(=O)[C@@H]2[C@H](/C=C(\Cl)C(F)(F)F)C2(C)C)cccc1-c1ccccc1 | inactive | inactive | inactive | inactive | inactive | 7.79 µM (active) and 8.91 µM (active) | 19.6 µM (active) and 11.2 µM (active) | inactive | inactive | 
CCCCCCCCC(=O)NCc1ccc(O)c(OC)c1 | inactive | inactive |  | inactive | 31.7 µM (active) and 17.4 µM (active) | 4.9 µM (active) |  | 31.7 µM (active) and 27.5 µM (active) | inactive | 
c1cc(OCC2CO2)ccc1Cc1ccc(OCC2CO2)cc1 (stereo not drawn) | inactive | inactive | inactive | inactive | 16 µM (active) and 28.3 µM (active) | 8 µM (active) and 7.96 µM (active) | 35.7 µM (active) and 28.3 µM (active) | 71 µM (active) | inactive | 
NNC(N)=S | inactive | inactive | inactive | inactive | inactive | 73.8 µM (active) |  | 20.8 µM (active) and 31.7 µM (active) |  | inactive
O=Cc1ccco1 | inactive | inactive | inactive | inactive | inactive | inactive | inactive | inactive |  | 
CC(C)c1ccc(CO)cc1 | inactive | inactive | inactive | inactive | inactive |  | 39.9 µM (active) |  | inactive | 
OCC(O)CO | inactive | inactive | inactive | inactive | inactive | inactive |  | inactive | inactive | inactive
CCCCN(CC)c1c([N+](=O)[O-])cc(C(F)(F)F)cc1[N+](=O)[O-] | inactive | inactive | inactive | inactive | inactive | 72.1 µM (active) and 20 µM (active) | 31.7 µM (active) | 22.4 µM (active) |  | inactive
CCC(=O)O[C@H]1CC[C@H]2[C@@H]3CCC4=CC(=O)CC[C@]4(C)[C@H]3CC[C@]12C | inactive | inactive | inactive | inactive | inactive | 17.8 µM (active) and inactive |  | inactive |  | inactive
Clc1nc(Cl)nc(Cl)n1 | inactive | inactive | inactive | inactive | inactive | inactive | inactive | inactive | inactive | inactive

SMILES | Potency [1] | Potency [2] | Potency [3] | Potency [4] | Potency [5] | Potency [6] | Potency [7] | Potency [8] | Potency [9] | Potency [10]
Oc1cc(Cl)ccc1Oc1ccc(Cl)cc1Cl | inactive | inactive |  | inactive | inactive | 459 nM (active) and 389 nM (active) |  | 30.1 µM (active) and 17.4 µM (active) | inactive | 
Cc1cc(Cl)ccc1OCCCC(=O)O | inactive | inactive | inactive | inactive | inactive | 82.8 µM (active) and inactive |  | inactive | inactive | 
CCOP(=S)(OCC)O/N=C(\C#N)c1ccccc1 | 63.3 µM (active) and 17.4 µM (active) | 56.4 µM (active) | 39.9 µM (active) | 1.78 µM (active) and 1.55 µM (active) | 35.6 µM (active) | 224 nM (active) and 347 nM (active) | 2 µM (active) and 2.19 µM (active) | 1.42 µM (active) and 1.23 µM (active) | inactive | 
O=C1C=CC(=O)C=C1 | inactive | inactive | inactive | inactive | inactive | inactive | inactive | 40.1 µM (active) |  | inactive
Cc1ccccc1[N+](=O)[O-] | inactive | inactive |  | inactive | inactive | inactive |  | inactive | inactive | inactive
COP(=S)(OC)Oc1cc(Cl)c(Cl)cc1Cl | inactive | inactive |  | inactive | inactive | 19.9 µM (active) and 7.76 µM (active) |  | 15.8 µM (active) and 11 µM (active) |  | 
CCOCN(C(=O)CCl)c1c(C)cccc1CC | 33.6 µM (active) and inactive | inactive |  | inactive | inactive | 9.47 µM (active) and 15.9 µM (active) |  | 33.6 µM (active) and inactive |  | 
Cc1ccc(N)c(N)c1 | inactive | inactive |  | inactive | 3.57 µM (active) and 17.8 µM (active) | 17.9 µM (active) and 31.7 µM (active) | 35.7 µM (active) and 20 µM (active) | 5.66 µM (active) and 20 µM (active) | inactive | 31.8 µM (active) and 31.7 µM (active)
CCOc1cc(Oc2ccc(C(F)(F)F)cc2Cl)ccc1[N+](=O)[O-] | inactive | inactive | inactive | inactive | 2.27 µM (active) and 5.64 µM (active) | 5.7 µM (active) and 7.1 µM (active) | 4.53 µM (active) and 6.33 µM (active) | 20 µM (active) |  | 
O=C(CCl)c1ccccc1 | inactive | inactive |  | inactive | 32.1 µM (active) and 31.7 µM (active) | 57.2 µM (active) | 40.5 µM (active) and inactive | inactive | inactive | 
Nc1c(Cl)cc([N+](=O)[O-])cc1Cl | inactive | inactive |  | inactive | 35.8 µM (active) and inactive | 40.2 µM (active) and 56.4 µM (active) | inactive | 1.79 µM (active) and 2.52 µM (active) |  | inactive
O=C(Nc1ccc(Br)cc1)c1cc(Br)cc(Br)c1O | inactive | inactive | inactive | inactive | 79.6 µM (active) and inactive | inactive | 35.5 µM (active) and 17.8 µM (active) and 15.5 µM (active) | 2.82 µM (active) and 35.6 µM (active) and 17.4 µM (active) | inactive | 
O=[N+]([O-])c1ccc(O)c([N+](=O)[O-])c1 | inactive | inactive | inactive | inactive | inactive | inactive |  | inactive | inactive | inactive
Nc1ccc(Cl)cc1N | inactive | inactive |  | inactive | 32.6 µM (active) | 20.8 µM (active) and 7.1 µM (active) | 32.6 µM (active) | 11.7 µM (active) and 10.9 µM (active) | inactive | 
CN(C)C(=O)Nc1ccc(Cl)cc1 | inactive | inactive | inactive | inactive | 9.86 µM (active) | 7.83 µM (active) |  | 3.93 µM (active) and 3.99 µM (active) | inactive | 
C=C(C)C(=O)OCC1CO1 (stereo not drawn) | inactive | inactive | inactive | inactive | inactive | inactive |  | inactive |  | inactive
N#CCCCl | inactive | inactive | inactive | inactive | inactive | 77.7 µM (active) and inactive |  | inactive | inactive | 
O=[N+]([O-])c1c(Cl)c(Cl)c(Cl)c(Cl)c1Cl | 39.8 µM (active) and 31.7 µM (active) | inactive |  | inactive | 31.6 µM (active) and inactive | inactive | inactive | 8.9 µM (active) and 1.59 µM (active) | inactive | inactive

— PubChem BioAssay (Tox21)
